# ALDH1A1 inh – blocks purified human ALDH1A1 activity; Purified ALDH1A1, NADH fluorescence, propionaldehyde substrate; AID 1030; P00352; Potency, µM (highest dose often 75.3 µM), for the others: top-dose activity, negative = inhibition, actives largely listed as inhibitors; 220,000 compounds, 7.3% hits; active = well fitted inhibition curve with a large enough effect, not every such curve was filed as active; inconclusive = small, poorly fitted or top-dose-only effect, or another doubt; inactive = no such curve, though single readings can be large or run the other way;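 note: plate controls were no enzyme wells and a reference inhibitor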
# Target sequence (P00352 whole entry, looked up): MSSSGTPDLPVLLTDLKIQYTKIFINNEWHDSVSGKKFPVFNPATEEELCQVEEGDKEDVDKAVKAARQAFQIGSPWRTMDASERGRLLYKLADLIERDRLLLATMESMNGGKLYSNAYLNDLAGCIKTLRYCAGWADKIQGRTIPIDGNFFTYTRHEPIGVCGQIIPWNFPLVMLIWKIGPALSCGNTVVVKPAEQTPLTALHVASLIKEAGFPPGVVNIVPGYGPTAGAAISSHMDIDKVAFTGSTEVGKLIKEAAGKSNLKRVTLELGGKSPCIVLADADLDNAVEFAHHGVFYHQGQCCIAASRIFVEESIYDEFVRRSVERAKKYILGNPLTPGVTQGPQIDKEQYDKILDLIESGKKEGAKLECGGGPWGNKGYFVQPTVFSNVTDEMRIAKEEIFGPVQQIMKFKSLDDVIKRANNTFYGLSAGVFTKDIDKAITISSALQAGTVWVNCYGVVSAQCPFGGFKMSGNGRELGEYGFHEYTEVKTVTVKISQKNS
# PLK1 PBD inh – inhibitors of human PLK1 polo-box domain binding; P53350; Plk1 PBD binding of FITC phosphopeptide, fluorescence polarization; Potency, µM, for inactives: max response, negative = inhibition, hits mostly inhibitors; 360,000 compounds, 2.8% hits; AID 720504; note: series mostly up to about 57 µM; nearly all actives have a fitted effect of over 65% in size
# RORgamma inh – blocks mouse ROR gamma transcriptional activity | 310,000 compounds, 5.4% hits | Drosophila S2 Gal4-RORgamma UAS-luciferase reporter, 20 h | Potency, µM (titrated, usually from 53.6 µM), for inactives: at the top dose activity change, negative = inhibition, usual class: inhibitors; note: nearly all actives have a fitted effect of over 60% in size
#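 Schneider cells (Drosophila), stable Gal4 DBD–ROR gamma + UAS-luc; 1 hr cmpd preincubation; Cu2+ induction 700 uM final; 20 hr ambient; luminescence.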
# VP16 counter – Gal4-VP16 reporter inhibition counter-screen. Drosophila S2 Gal4-VP16 UAS-luciferase, luminescence, 20 h. Potency, µM (series often up to 53.6 µM), inactives show at the top dose activity, negative = inhibition, usual class: inhibitors. 310,000 compounds, 3.5% hits;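 note: Gal4-VP16 expression switched on by copper sulfate through the metallothionein promoter; nearly all actives have a fitted effect of over 50% in size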
# Sfp PPTase inh – Sfp phosphopantetheinyl transferase inhibition; Biochemical Sfp PPTase activity, qHTS; Potency, µM, for the others: largest response in the series, negative = inhibition, actives largely listed as inhibitors; 310,000 compounds, 3.5% hits; AID 1490;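 note: the enzyme is Sfp with the accession as filed and its product quenches rhodamine fluorescence; 0% = enzyme reaction without inhibitor and -100% = no enzyme wells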
#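 With Hepes-Na pH 7.6 buffer containing 10 mM MgCl2, Sfp (15 nM) modified BHQ-2-YbbR (12.5 uM) using rhodamine-CoA (5 uM). Two reads 30 minutes apart at 525/598 nm yielded each well's rate.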
# Starred values were filed as active, the others as inactive; i = inactive; ? = inconclusive; · = no result given; ! = not confirmed by another sample; [ ] = remark or other dose. Only some compounds are listed: those with a hit (about 12% of all), similar ones and a draw of the others. Unless noted, calls come from the whole dose curve; as a rule, active = well fitted curve in the direction sought with a large enough effect; inconclusive = small, poorly fitted or top-dose-only effect, or another doubt; inactive = no such curve, though single readings can be large; an effect the other way counts as inactive or inconclusive. Unless noted, % is set by controls: 0 for no effect and ±100 for the full control effect; potency is the fitted concentration of half-maximal effect.
SMILES,ALDH1A1 inh,PLK1 PBD inh,RORgamma inh,VP16 counter,Sfp PPTase inh
COc1cc(C(=O)NCCc2nc3ccccc3n2C)cc(OC)c1OC,7.8%,-0.5%,-31.0%,-2.1%,-2.2%
CCOC(=O)N1CCC(Nc2cc(C)nc3c(-c4ccccc4OC)c(C)nn23)CC1,-13.7%,-20.2%,?,-1.0%,-0.2%
COc1ccc(C(C)=O)cc1CN1C(=O)NC2(CCCCCCC2)C1=O,6.31µM*,-9.3%,1.1%,5.6%,5.1%
COCOCCn1cc(CN2CCS(=O)(=O)N(Cc3ccc(-c4ccc(Cl)c(Cl)c4)cc3)C(C)C2=O)nn1 (stereo unspecified),·,-1.1%,·,·,·
Cc1ccc(S(=O)(=O)N(C)C)cc1NC(=S)NC12CC3CC(CC(C3)C1)C2,?,-19.5%,5.01µM*,5.62µM*,12.6%
COc1ccc(C(NC(=O)/C=C\c2ccco2)c2ccc(OC)c(OC)c2)cc1 (stereo unspecified),?,?,1.9%,-3.3%,20µM*
CCC(=O)NNc1nc2c(F)cc(F)cc2s1,8.2%,1.3%,-6.0%,-27.8%,0.1%
CC(C)(C)C(=O)OCC(=O)C1CCC2C3CCC4=CC(=O)CCC4(C)C3CCC12C (stereo unspecified),2.5%,·,-24.2%,7.9%,7.9%
CCCCOC(=O)Nc1sc2c(c1C(=O)OC)CCC2,?,-18.4%,12.5%,-0.9%,50.1µM*
CCCCn1c(N)c(N(CC)C(=O)C2COc3ccccc3O2)c(=O)[nH]c1=O (stereo unspecified),·,-0.2%,·,·,·
O=C(NC1CCN(C(=S)NCc2ccco2)CC1)C1CCCCC1,-4.0%,-6.3%,41.6%,16.7%,-0.1%
CN(C)S(=O)(=O)N1CCC(Oc2ccc(C(=O)NC3CCCCC3)cc2)CC1,-9.1%,-12.8%,?,7.9%,4.3%
Cc1ccc2c(CN3CCN(S(=O)(=O)c4ccccc4C(F)(F)F)CC3)cc(=O)oc2c1C,·,-11.2%,·,·,·
O=C(CSc1nnc(-c2ccc3c(c2)OCO3)o1)Nc1ncc(Cl)cc1Cl,1.8%,-3.4%,0.794µM*,0.562µM*,3.1%
COC(=O)[C@@]1(C)[C@H]2C(=O)N(C)C(=O)[C@H]2[C@H]2CN=C(SCC(=O)c3ccccc3)N21,·,23.8µM*,·,·,·
Cc1ccccc1/C=N/n1c(C2CCCCC2)n[nH]c1=S,·,-9.4%,15.8µM*,?,0.4%
Cn1cccc1C(C#N)c1cccc(F)c1C#N (stereo unspecified),25.1µM*,1.9%,-16.8%,7.0%,-2.2%
O=C(Nc1ccccc1)N1CCCC2(CCN(C(=O)c3cccc(F)c3)CC2)C1,-0.6%,·,-6.3%,-4.6%,4.3%
Oc1ccc(/C=N/Nc2cccc3cccnc23)c(O)c1,?,-2.4%,2.51µM*,-9.1%[0.365 µM],?
Cc1ccc(C(=O)NC(=S)Nc2ccccc2C(F)(F)F)cc1C,4.47µM*,-9.2%,2.51µM*,12.6µM*,-12.7%
CCCCN1C(C)=CC(=C2C(=O)c3ccccc3C2=O)C=C1C,14.1µM*,-22.6%,-18.7%,-21.7%,7.5%
COC(=O)c1ccccc1NC(=O)C1CC(=O)N(c2ccc(F)cc2)C1 (stereo unspecified),0.8%,-4.5%,-20.1%,10.6%,20.5%
CC(NC(=O)Nc1nnc(C(F)(F)F)s1)(C(F)(F)F)C(F)(F)F,1.1%,-3.1%,5.01µM*,5.62µM*,16.3%
CCOCC(=O)Nc1ccc([N+](=O)[O-])cc1OC,?,-2.7%,3.8%,0.5%,27.8%
Cc1noc(C)c1CS(=O)(=O)c1ccc([N+](=O)[O-])cc1,31.6µM*,-5.6%,-9.5%,1.6%,15.2%
SMILES,ALDH1A1 inh,PLK1 PBD inh,RORgamma inh,VP16 counter,Sfp PPTase inh
c1csc(-c2nn3c(Cn4nnc5ccccc54)nnc3s2)c1,i,-9.4%,?,1.5%,9.4%
COc1ccco1,·,·,3.9%,3.6%,6.3%
Cc1ccc(CSc2ccc(-c3ccco3)nn2)cc1,-9.9%,-10.0%,32.0%,?,28.2µM*
c1ccc(-c2nc(-c3cccc4ccccc34)c(NC3CCCCC3)o2)cc1,0.5%,·,6.0%,-9.7%,-20.2%
O=c1onc2n1-c1cc(Br)ccc1OC2,-4.5%,·,·,·,·
Cc1cc(C)nc(N(C#N)Cc2ccccc2Cl)n1,14.1µM*,3.2%,-27.0%,3.1%,2.4%
COC(=O)C1=C(C)N(Cc2ccccc2)C(=S)N[C@H]1c1ccccc1,·,3.0%,3.16µM*,15.8µM*,-8.3%
COc1ccc(S(=O)(=O)N2CCOCC2)cc1NC(=O)c1ccc(S(=O)(=O)N(C)c2ccccc2OC)cc1,·,-1.9%,·,·,·
C/C(=N\NC(=O)c1cc(Br)ccc1O)c1ccccn1,·,-3.6%,0.398µM*,0.282µM*,12.6%
CCc1nnc(NC(=O)CSc2sc3c(O)cc(=O)[nH]c3c2C#N)s1,·,29.9µM*,4.1%,9.5%,79.4µM*
Cc1cc(C)nc(SCC(=O)N/N=C/c2cc(C)n(-c3ccccc3C)c2C)n1,10µM*,-11.1%,-17.4%,-13.2%,-22.7%
Cc1cc(C)c(-c2cc([C@H](C)O/N=C3/[C@H]4OC4[C@@H](O)[C@H]4[C@H]3CCn3c(=O)n(-c5ccccc5)c(=O)n34)on2)c(C)c1 (stereo partly specified),?,·,27.3%[10 µM],-0.5%[10 µM],-4.2%
CC[C@@H]1OC(=O)[C@H](C)[C@H](O[C@@H]2C[C@](C)(OC)[C@H](O)[C@H](C)O2)[C@H](C)[C@H](O[C@@H]2O[C@@H](C)C[C@@H](N(C)C)[C@@H]2O)[C@](C)(O)C[C@H](C)C(=O)[C@H](C)[C@H](O)[C@]1(C)O,4.0%[20.9 µM],·,3.5%[16.9 µM],-5.0%[17 µM],17.6%
CN(C)c1ccc(C(=O)c2ccc(O)cc2O)cc1,?,-6.6%,?,?,-1.1%
CCOC(=O)/C=C/c1cnn(-c2ccccc2)c1,-1.5%,1.3%,?,?,10.3%
Cc1cccc(C(=O)NNC(=O)c2ccccc2)c1,12.5%,-6.8%,16.0%,3.8%,0.6%
COc1ccc(CN2CCN(Cc3c[nH]c4ccccc34)CC2)cc1OC,·,-14.4%,·,·,·
Cc1ccc(/C=N/NC(=O)c2cccc([N+](=O)[O-])c2)o1,?,-2.1%,-21.9%[10 µM],?,-13.6%
Cc1ccc(C(C[N+](=O)[O-])c2c(C)[nH]n(-c3ccccc3)c2=O)cc1 (stereo unspecified),?,-27.9%,?,?,-15.6%
